These results are taken from PubChem BioAssay (EPA / NIEHS).

The term AC50 denotes the concentration at which the activity in the assay is half-maximal.

Values joined by “and” are separate entries in the source; they are usually repeats but may differ in a detail not shown here. Equal entries are not always repeated. Inconclusive results are not listed. Active and inactive are the calls of the source. How the source made its calls: active means hit-call score of the fitted dose curve at least 0.9, where 1 is the maximum; inconclusive means response in the unintended direction; inactive means score below 0.9.

Assay [1] has as its target human Vascular Endothelial Growth Factor Receptor 2 (VEGFR2), KDR (gene 3791) (UniProt P35968). In words: NVS_ENZ_hVEGFR2: NovaScreen (NVS) Enzymatic Assay for human Vascular Endothelial Growth Factor Receptor 2 (VEGFR2) (AID 2283230). A digest of the protocol:
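Cell-free recombinant VEGFR2 kinase, fluorescent substrate with electrophoretic mobility-shift separation; read 1 h after dosing. Screened at 25 uM in duplicate, hits to concentration-response up to 50 uM; loss-of-signal versus DMSO.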

Assay [2] addresses sheep Cyclooxygenase-1 (Cox1), PTGS1 (gene 443551) (UniProt P05979). The experiment in a line: NVS_ENZ_oCOX1: NovaScreen (NVS) Enzymatic Assay for sheep Cyclooxygenase-1 (Cox1) (AID 2283239).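 Further: actives reduce cyclooxygenase activity so potencies are for inhibitors.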 A digest of the protocol: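 Colorimetric enzyme readout using sheep seminal-vesicle cyclooxygenase-1, measured 0.66 h post-dosing. Single-concentration duplicates at 25 uM first, then concentration series for actives, with DMSO as baseline and plate controls.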

Assay [3] addresses Adenosine receptor A1 (Bos taurus) (UniProt P28190). The experiment in a line: NVS_GPCR_bAdoR_NonSelective: NovaScreen (NVS) G Protein-Coupled Receptor Assay for bovine Adenosine Receptor (AdoR), Non-selective Binding (AID 2283244). In outline: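 Bovine striatal membranes, radioligand displacement binding, 1 h after dosing, filter-based scintillation counting. Screened in duplicate at 25 uM, then concentration-response up to 50 uM; loss of specific binding relative to DMSO.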

Assay [4] relates to bovine Histamine 1 Receptor (H1), gene 281231. The experiment in a line: NVS_GPCR_bH1: NovaScreen (NVS) G Protein-Coupled Receptor Assay for bovine Histamine 1 Receptor (H1) (AID 2283246). In outline:
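Radioligand displacement on bovine cerebellar membranes, 1 h after dosing, filter-based scintillation read-out; loss of signal vs DMSO. Duplicate single-concentration screen at 25 uM, then concentration-response up to 50 uM for hits.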

Assay [5] deals with bovine Dopamine Receptor (DR), Non-selective Binding, DRD1 (gene 281125) (UniProt Q95136). The experiment in a line: NVS_GPCR_bDR_NonSelective: NovaScreen (NVS) G Protein-Coupled Receptor Assay for bovine Dopamine Receptor (DR), Non-selective Binding (AID 2283241). In outline: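 Bovine striatal membranes; radioligand displacement read by filtration and scintillation counting 1 h after dosing, loss of signal vs DMSO. Screened in duplicate at 25 uM, then concentration-response for hits.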

A short description of assay [6]: NVS_GPCR_bNPY_NonSelective: NovaScreen (NVS) G Protein-Coupled Receptor Assay for bovine Neuropeptide Y (NPY) Receptor, Non-selective Binding (AID 2283245). A digest of the protocol:
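Bovine hippocampal membranes incubated 1 hour with radioligand and test chemical. Bound ligand measured by filter-based scintillation counting. Single-concentration screen at 25 uM in duplicate, then concentration-response up to 50 uM.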

Assay [7] deals with human Serotonin, 5-Hydroxytryptamine Receptor 2A (5HT2A), HTR2A (gene 3356) (UniProt P28223). In words: NVS_GPCR_h5HT2A: NovaScreen (NVS) G Protein-Coupled Receptor Assay for human Serotonin, 5-Hydroxytryptamine Receptor 2A (5HT2A) (AID 2283249). In outline: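 Human cortex membranes, cell-free radioligand binding; filter-based scintillation read 1.5 h after dosing. Duplicate screen at 25 uM first; displacement of specific binding (loss of signal) versus DMSO.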

For assay [8], the system named is guinea pig Muscarinic, Peripheral (Mperiperal) Receptor, Non-selective Binding, gene 100379235. The experiment in a line: NVS_GPCR_gMPeripheral_NonSelective: NovaScreen (NVS) G Protein-Coupled Receptor Assay for guinea pig Muscarinic, Peripheral (Mperiperal) Receptor, Non-selective Binding (AID 2283250). A digest of the protocol: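 Guinea pig bladder membranes, radioligand binding read 1 h after dosing by filter scintillation counting; loss of signal vs DMSO. Primary duplicate screen at 25 uM, then concentration-response up to 50 uM.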

The target of assay [9] is human Serotonin, 5-Hydroxytryptamine Receptor 5A (5HT5A), HTR5A (gene 3361) (UniProt P47898). The experiment in a line: NVS_GPCR_h5HT5A: NovaScreen (NVS) G Protein-Coupled Receptor Assay for human Serotonin, 5-Hydroxytryptamine Receptor 5A (5HT5A) (AID 2283251). A digest of the protocol: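 Cell-free radioligand displacement binding on HEK293-derived membrane protein, 1 h incubation, filter-based scintillation counting. Primary screen in duplicate at 25 uM, actives followed in concentration series; loss of signal fitted versus DMSO.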

Assay [10] addresses guinea pig Opioid, Kappa 1 Receptor (OpiateK), OPRK1 (gene 100135587) (UniProt P41144). In words: NVS_GPCR_gOpiateK: NovaScreen (NVS) G Protein-Coupled Receptor Assay for guinea pig Opioid, Kappa 1 Receptor (OpiateK) (AID 2283252).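 Further: radioligand displacement from kappa opioid receptor in guinea pig cerebellar membranes; active means reduced radioligand binding relative to DMSO.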 A digest of the protocol:
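Guinea pig cerebellar membranes, radioligand displacement with filter-based scintillation counting, 2 h after dosing. Primary screen single concentration 25 uM in duplicate; actives retested in concentration series; loss of binding fitted versus DMSO.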

For assay [11], the target named is human Serotonin, 5-Hydroxytryptamine Receptor 6 (5HT6), HTR6 (gene 3362) (UniProt P50406). In words: NVS_GPCR_h5HT6: NovaScreen (NVS) G Protein-Coupled Receptor Assay for human Serotonin, 5-Hydroxytryptamine Receptor 6 (5HT6) (AID 2283253). A digest of the protocol:
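Radioligand binding to 5HT6 in HEK293-derived membranes, cell-free, 1 h after dosing; bound ligand measured by filter-based scintillation counting. Primary screen in duplicate at 25 uM; actives retested in concentration series.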

The target of assay [12] is human Adenosine A1 Receptor (AdoRA1), ADORA1 (gene 134) (UniProt P30542). The experiment in a line: NVS_GPCR_hAdoRA1: NovaScreen (NVS) G Protein-Coupled Receptor Assay for human Adenosine A1 Receptor (AdoRA1) (AID 2283254). In outline: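 Membranes from human cortical tissue were incubated with radioligand and test chemical for 1 hour, then filtered and counted. Activity was taken as signal loss relative to DMSO, screened at 25 uM in duplicate before concentration-response follow-up.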

Assay [13] concerns the target human Serotonin, 5-Hydroxytryptamine Receptor 7 (5HT7), HTR7 (gene 3363) (UniProt P34969). In words: NVS_GPCR_h5HT7: NovaScreen (NVS) G Protein-Coupled Receptor Assay for human Serotonin, 5-Hydroxytryptamine Receptor 7 (5HT7) (AID 2283255).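 Further: hits reduce specific radioligand binding relative to DMSO.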 A digest of the protocol:
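Radioligand displacement on membranes from CHO cells expressing human 5HT7, 1 h incubation, filter-based scintillation counting. Primary screen used a single 25 uM concentration in duplicate; actives were followed up in concentration series.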

For assay [14], the target named is sheep Cyclooxygenase-2 (Cox2), PTGS2 (gene 443460) (UniProt P79208). In words: NVS_ENZ_oCOX2: NovaScreen (NVS) Enzymatic Assay for sheep Cyclooxygenase-2 (Cox2) (AID 2283231). In outline: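 Colorimetric absorbance read-out of COX activity, taken 0.66 hour post-dosing, using native protein from sheep placenta. Single-concentration duplicate screen (25 uM), then singleton concentration-response up to 50 uM for actives.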

In assay [15] the test system is bovine Angiotensin II Receptor Type 2 (AT2), gene 407157. The experiment in a line: NVS_GPCR_bAT2: NovaScreen (NVS) G Protein-Coupled Receptor Assay for bovine Angiotensin II Receptor Type 2 (AT2) (AID 2283240). A digest of the protocol:
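Radioligand displacement on bovine cerebellar membranes, 1 hour incubation, filter-based scintillation counting; loss of signal vs DMSO. Duplicate single-point screen at 25 uM, then concentration-response to 50 uM maximum.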

For assay [16], the target named is human Adenosine A2a Receptor (AdoRA2a), ADORA2A (gene 135) (UniProt P29274). In words: NVS_GPCR_hAdoRA2a: NovaScreen (NVS) G Protein-Coupled Receptor Assay for human Adenosine A2a Receptor (AdoRA2a) (AID 2283256). In outline:
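Cell-free radioligand binding on membranes from HEK293 expressing the receptor; competitive displacement read 1.5 h after dosing by filter-based scintillation counting. Primary screen in duplicate at 25 uM; actives followed in concentration series, with DMSO as baseline.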

Assay [17] has as its target guinea pig Leukotriene D4 Receptor (LTD4), CYSLTR1 (gene 100135514) (UniProt Q2NNR5). The experiment in a line: NVS_GPCR_gLTD4: NovaScreen (NVS) G Protein-Coupled Receptor Assay for guinea pig Leukotriene D4 Receptor (LTD4) (AID 2283248). In outline:
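Radioligand displacement on guinea pig lung membranes, 1 h incubation, filtration and scintillation counting; DMSO as negative control. Duplicate 25 uM primary screen, then singleton concentration-response up to 50 uM.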

For assay [18], the target named is rat Catechol-O-Methyl Transferase (COMT), Comt (gene 24267) (UniProt P22734). In words: NVS_ENZ_rCOMT: NovaScreen (NVS) Enzymatic Assay for rat Catechol-O-Methyl Transferase (COMT) (AID 2283235). In outline:
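Cell-free enzyme activity with protein extracted from rat dorsal striatum, measured by HPLC with absorbance detection. Compounds screened at 25 uM in duplicate; actives then run in concentration-response up to 50 uM, loss of signal versus DMSO.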

In assay [19] the test system is guinea pig Leukotriene B4 Receptor (LTB4), gene 100379538. In words: NVS_GPCR_gLTB4: NovaScreen (NVS) G Protein-Coupled Receptor Assay for guinea pig Leukotriene B4 Receptor (LTB4) (AID 2283247). In outline:
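Radioligand displacement on guinea pig spleen membranes, filter-based scintillation counting 2 h after dosing. Primary duplicate single point at 25 uM; hits over threshold (e.g. 30% inhibition) run in concentration-response up to 50 uM, DMSO baseline.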

Sequence of human Adenosine A1 Receptor (AdoRA1), ADORA1 (gene 134) (P30542 whole entry, looked up): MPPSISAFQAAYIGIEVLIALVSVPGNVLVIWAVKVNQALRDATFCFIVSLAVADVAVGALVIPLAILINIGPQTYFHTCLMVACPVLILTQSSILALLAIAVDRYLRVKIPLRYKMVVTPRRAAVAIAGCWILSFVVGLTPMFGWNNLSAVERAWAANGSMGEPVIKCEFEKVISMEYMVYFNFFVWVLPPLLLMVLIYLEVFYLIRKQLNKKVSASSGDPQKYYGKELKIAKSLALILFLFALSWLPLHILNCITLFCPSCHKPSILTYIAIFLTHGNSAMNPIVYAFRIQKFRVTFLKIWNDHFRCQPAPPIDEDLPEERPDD
Sequence of human Serotonin, 5-Hydroxytryptamine Receptor 6 (5HT6), HTR6 (gene 3362) (P50406 whole entry, looked up): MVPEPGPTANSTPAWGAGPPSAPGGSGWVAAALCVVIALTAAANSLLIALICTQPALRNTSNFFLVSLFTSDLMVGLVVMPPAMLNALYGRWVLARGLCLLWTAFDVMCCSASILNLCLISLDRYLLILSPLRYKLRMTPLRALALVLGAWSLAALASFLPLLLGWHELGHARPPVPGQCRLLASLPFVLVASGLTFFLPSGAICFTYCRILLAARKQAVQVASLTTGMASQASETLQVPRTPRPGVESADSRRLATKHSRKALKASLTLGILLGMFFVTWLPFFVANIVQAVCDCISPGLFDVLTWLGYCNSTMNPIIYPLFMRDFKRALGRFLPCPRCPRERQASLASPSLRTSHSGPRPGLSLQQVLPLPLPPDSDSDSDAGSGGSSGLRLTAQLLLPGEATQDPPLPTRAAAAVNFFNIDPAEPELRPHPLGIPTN
Sequence of guinea pig Opioid, Kappa 1 Receptor (OpiateK), OPRK1 (gene 100135587) (P41144 whole entry, looked up): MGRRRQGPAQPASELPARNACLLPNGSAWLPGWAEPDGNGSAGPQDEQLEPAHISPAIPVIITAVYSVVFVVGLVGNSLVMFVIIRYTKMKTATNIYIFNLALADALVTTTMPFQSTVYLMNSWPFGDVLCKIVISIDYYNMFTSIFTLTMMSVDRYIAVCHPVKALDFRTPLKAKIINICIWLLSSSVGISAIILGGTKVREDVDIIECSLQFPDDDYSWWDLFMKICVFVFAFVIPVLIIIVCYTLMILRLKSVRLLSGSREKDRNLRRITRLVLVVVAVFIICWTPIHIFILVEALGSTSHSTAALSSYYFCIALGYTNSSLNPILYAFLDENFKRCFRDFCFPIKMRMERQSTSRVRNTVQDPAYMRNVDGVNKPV
Sequence of sheep Cyclooxygenase-1 (Cox1), PTGS1 (gene 443551) (P05979 whole entry, looked up): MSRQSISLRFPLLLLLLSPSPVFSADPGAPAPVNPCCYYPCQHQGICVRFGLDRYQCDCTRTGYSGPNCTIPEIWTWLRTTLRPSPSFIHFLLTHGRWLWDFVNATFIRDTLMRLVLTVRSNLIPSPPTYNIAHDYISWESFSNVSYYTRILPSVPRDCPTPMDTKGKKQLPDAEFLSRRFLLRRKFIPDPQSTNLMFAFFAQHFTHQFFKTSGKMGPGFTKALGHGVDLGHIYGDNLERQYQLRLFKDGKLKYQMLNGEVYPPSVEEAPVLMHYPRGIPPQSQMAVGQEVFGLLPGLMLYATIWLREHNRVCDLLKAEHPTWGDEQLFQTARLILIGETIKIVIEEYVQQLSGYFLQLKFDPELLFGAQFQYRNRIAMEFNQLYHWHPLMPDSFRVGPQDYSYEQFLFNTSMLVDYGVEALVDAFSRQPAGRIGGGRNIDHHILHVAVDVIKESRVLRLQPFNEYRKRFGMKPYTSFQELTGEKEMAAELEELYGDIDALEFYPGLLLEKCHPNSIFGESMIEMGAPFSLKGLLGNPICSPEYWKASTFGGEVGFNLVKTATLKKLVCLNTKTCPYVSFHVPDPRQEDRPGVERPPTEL
Sequence of human Serotonin, 5-Hydroxytryptamine Receptor 7 (5HT7), HTR7 (gene 3363) (P34969 whole entry, looked up): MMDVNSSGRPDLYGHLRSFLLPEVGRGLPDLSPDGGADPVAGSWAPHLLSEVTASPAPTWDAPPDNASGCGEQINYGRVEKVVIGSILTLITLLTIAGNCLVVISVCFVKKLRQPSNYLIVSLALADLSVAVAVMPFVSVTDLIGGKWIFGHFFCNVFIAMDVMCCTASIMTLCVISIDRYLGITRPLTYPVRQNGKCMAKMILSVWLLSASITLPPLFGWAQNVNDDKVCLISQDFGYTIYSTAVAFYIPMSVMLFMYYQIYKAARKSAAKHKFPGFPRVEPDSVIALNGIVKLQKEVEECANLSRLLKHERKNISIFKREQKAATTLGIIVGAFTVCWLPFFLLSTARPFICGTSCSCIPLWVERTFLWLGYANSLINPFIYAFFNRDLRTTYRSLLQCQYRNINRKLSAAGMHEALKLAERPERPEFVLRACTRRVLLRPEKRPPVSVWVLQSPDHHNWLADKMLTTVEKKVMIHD
Sequence of human Vascular Endothelial Growth Factor Receptor 2 (VEGFR2), KDR (gene 3791) (P35968 whole entry, looked up): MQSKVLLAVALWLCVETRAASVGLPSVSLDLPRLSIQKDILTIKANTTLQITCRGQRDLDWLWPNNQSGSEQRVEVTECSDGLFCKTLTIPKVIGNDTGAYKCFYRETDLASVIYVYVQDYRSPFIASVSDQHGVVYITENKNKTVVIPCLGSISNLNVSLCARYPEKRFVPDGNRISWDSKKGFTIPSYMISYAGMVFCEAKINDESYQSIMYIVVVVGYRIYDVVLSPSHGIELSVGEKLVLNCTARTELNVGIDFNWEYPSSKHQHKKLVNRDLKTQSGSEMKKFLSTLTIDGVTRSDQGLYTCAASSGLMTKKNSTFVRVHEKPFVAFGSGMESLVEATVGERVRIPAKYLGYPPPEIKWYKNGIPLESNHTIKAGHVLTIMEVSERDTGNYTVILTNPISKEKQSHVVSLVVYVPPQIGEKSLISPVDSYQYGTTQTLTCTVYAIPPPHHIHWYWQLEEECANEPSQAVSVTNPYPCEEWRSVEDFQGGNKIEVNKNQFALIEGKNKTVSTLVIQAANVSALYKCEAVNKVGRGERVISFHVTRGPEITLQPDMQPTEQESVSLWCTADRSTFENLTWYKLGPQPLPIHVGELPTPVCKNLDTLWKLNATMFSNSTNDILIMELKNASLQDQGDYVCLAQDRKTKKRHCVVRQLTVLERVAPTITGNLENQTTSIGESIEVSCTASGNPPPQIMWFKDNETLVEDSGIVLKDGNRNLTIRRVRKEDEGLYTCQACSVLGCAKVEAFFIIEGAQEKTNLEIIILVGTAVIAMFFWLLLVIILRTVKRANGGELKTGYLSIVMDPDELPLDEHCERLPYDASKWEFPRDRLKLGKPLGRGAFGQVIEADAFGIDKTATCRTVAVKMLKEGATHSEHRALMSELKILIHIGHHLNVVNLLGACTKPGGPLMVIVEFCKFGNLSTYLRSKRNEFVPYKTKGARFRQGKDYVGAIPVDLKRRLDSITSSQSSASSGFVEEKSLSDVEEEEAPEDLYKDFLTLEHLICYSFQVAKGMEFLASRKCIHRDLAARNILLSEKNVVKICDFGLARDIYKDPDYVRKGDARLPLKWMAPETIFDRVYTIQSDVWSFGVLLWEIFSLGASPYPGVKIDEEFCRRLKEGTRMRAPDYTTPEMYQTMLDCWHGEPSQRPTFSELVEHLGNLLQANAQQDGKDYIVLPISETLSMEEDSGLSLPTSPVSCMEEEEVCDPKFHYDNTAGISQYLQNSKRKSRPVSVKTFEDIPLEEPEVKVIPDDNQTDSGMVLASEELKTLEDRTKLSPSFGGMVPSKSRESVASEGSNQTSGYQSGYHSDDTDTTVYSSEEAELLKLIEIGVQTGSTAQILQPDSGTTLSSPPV
Sequence of human Serotonin, 5-Hydroxytryptamine Receptor 2A (5HT2A), HTR2A (gene 3356) (P28223 whole entry, looked up): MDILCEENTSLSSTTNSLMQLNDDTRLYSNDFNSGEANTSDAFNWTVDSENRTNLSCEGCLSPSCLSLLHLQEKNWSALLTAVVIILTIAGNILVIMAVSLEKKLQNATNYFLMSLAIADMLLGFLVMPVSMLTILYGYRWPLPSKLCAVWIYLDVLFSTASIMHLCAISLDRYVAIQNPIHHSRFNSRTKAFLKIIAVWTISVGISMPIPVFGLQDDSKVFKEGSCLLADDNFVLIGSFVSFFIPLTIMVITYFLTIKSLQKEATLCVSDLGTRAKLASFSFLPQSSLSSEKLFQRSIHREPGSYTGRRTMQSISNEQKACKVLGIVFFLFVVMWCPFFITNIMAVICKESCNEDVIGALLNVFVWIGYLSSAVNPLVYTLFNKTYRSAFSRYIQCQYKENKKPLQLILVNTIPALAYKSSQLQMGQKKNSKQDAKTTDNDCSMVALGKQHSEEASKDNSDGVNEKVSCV
Sequence of bovine Dopamine Receptor (DR), Non-selective Binding, DRD1 (gene 281125) (Q95136 whole entry, looked up): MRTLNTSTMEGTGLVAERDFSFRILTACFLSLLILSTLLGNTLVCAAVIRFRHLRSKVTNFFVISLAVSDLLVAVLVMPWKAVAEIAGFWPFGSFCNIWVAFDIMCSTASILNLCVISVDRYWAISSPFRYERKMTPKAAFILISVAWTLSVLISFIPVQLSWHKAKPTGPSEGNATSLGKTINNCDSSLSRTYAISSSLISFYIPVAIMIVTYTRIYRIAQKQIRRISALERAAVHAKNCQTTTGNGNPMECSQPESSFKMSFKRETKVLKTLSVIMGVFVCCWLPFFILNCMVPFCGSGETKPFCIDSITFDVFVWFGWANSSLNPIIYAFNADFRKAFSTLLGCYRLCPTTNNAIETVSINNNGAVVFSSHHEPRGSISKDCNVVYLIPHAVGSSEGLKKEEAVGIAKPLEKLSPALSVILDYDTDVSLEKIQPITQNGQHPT
Sequence of human Serotonin, 5-Hydroxytryptamine Receptor 5A (5HT5A), HTR5A (gene 3361) (P47898 whole entry, looked up): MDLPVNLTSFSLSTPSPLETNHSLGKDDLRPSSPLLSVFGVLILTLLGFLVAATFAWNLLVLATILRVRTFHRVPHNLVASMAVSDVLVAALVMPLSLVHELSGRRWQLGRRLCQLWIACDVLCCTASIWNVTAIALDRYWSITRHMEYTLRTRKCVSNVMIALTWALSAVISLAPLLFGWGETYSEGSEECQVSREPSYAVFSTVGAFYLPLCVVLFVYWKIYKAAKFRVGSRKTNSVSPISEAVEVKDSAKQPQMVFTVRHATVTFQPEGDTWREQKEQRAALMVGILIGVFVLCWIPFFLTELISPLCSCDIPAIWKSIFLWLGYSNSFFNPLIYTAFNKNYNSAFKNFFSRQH

In the case of `CC(C)(C)c1cc(/C=C2\SC(N)=NC2=O)cc(C(C)(C)C)c1O`, the call in [1], in assay [2], in assay [3] and in assay [4] was inactive.
As to `CN(C)C(=O)C1(N2CCCCC2)CCN(CC[C@@]2(c3ccc(Cl)c(Cl)c3)CN(C(=O)c3ccccc3)CCO2)CC1`, the result in [1] and in [12] was inactive. Also, the AC50 in [5] was 4.5 µM (active); in assay [6], 15.1 µM (active); in assay [7], 0.957 µM (active); in [8], 8.87 µM (active); in assay [9], 15.7 µM (active); in [10] it was 5.78 µM (active). Moreover, the AC50 in [11] is 23.6 µM (active); in assay [13], 3.39 µM (active).
Take `O=CCCCC=O`: the AC50 in assay [14] is 15.4 µM (active). In assay [4], the outcome was inactive.
As for `COc1cc(C(=O)NC2CCN(C)CC2)ccc1Nc1ncc2c(n1)N(C1CCCC1)CC(F)(F)C(=O)N2C`, in assay [1], the result was inactive. Moreover, the AC50 is 15.2 µM (active) in [14]; 14 µM (active) in [15]; 11.2 µM (active) in assay [5]; 23.2 µM (active) in [7]; 9.85 µM (active) in [8]; 23.2 µM (active) in assay [10]. The half-maximal activity concentration (AC50) in assay [12] is 4.71 µM (active); in [13], 3.25 µM (active); in assay [16], 13.8 µM (active).
Take `O=C1c2ccccc2C(=O)N1CCc1noc(-c2ccc(CN3CCCCCC3)s2)n1`: the call in [2], in [15], in assay [10] and in assay [12] was inactive. Further, the AC50 in assay [5] was 14.6 µM (active); in assay [4], 12.1 µM (active); in [7], 2.4 µM (active); in assay [8], 4.5 µM (active); in assay [13], 8.12 µM (active).
Regarding `CC/C(=C(/CC)c1ccc(O)cc1)c1ccc(O)cc1`, the result in [2] and in assay [9] was inactive. The AC50 is 5.08 µM (active) in [17]; 15.1 µM (active) in assay [10]; 25 µM (active) and 19.5 µM (active) in [11]; 4.81 µM (active) in assay [12].
Turning to `O=C(Nc1ccc(Cl)cc1)Nc1ccc(Cl)c(Cl)c1`, the outcome in assay [1] was inactive.
As to `CCCOC(=O)c1cc(O)c(O)c(O)c1`, the half-maximal activity concentration (AC50) in assay [14] was 14.8 µM (active); in [18] it was 0.454 µM (active); in assay [2] it was 12 µM (active); in assay [12], 14.4 µM (active). For the same compound, the call in assay [19] was inactive.
For the compound `OCCO`, the result in assay [1] was inactive.
